Assay [1] can be described thus: P-glycoprotein substrates identified in KB-8-5-11 adenocarcinoma cell line, qHTS therapeutic library screen (AID 1346987). Further: nearly all actives have a fitted effect of over 65% in size. Further: potency means the concentration at half of the fitted maximal effect. Conditions: KB-8-5-11 (P-gp overexpressing) viability, CellTiter-Glo, 72 h; series mostly up to 44.5 µM. The method, boiled down: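 P-gp-mediated resistance screen: KB-8-5-11 cells treated 72 h with compounds in dose-response. CellTiter-Glo viability.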

The test system of assay [2] is Zika virus NS2B-NS3 protease (linked construct). Kind of assay: Confirmatory screen NINDS AMC qHTS for Zika virus inhibitors (AID 1347152). Further: potency means the concentration at half of the fitted maximal effect; nearly all actives have a fitted effect of over 70% in size. To be noted: Purified linked NS2B-NS3, AMC substrate fluorescence; series mostly up to 36.9 µM. The method, boiled down:
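Linked NS2B-NS3 protease, 1 nM, in 10 mM Tris-HCl pH 8.0, 0.01% Tween 20; compounds preincubated 15 min at room temperature. Nle-KRR-AMC 10 microM (Km 18.3 µM); 15-min fluorescence change (340/450 nm) fitted to 4-parameter Hill.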
On the technique in general: Quantitative high-throughput screening tests each substance at several concentrations.

Assay [3] deals with Zika virus NS2B-NS3 protease (unlinked complex). Description: Confirmatory screen GU AMC qHTS for Zika virus inhibitors (AID 1347153).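 Further: enzyme at 25 nM with substrate at 10 µM below its Km of 18.3 µM; potency means the concentration at half of the fitted maximal effect; nearly all actives have a fitted effect of over 70% in size.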 To be noted: Recombinant NS2B-NS3 protease, AMC substrate fluorescence. The method, boiled down:
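Unlinked NS2B-NS3 complex (25 nM) in 10 mM Tris-HCl pH 8.0, 0.01% Tween 20 preincubated 15 min with compound, then 10 microM Bz-Nle-KRR-AMC (Km 18.3 µM). Fluorescence change over 15 min, normalized, Hill-fitted.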

The test system of assay [4] is Zika virus NS2B-NS3 protease. Kind of assay: Primary screen GU AMC qHTS for Zika virus inhibitors (AID 1347154). Further: nearly all actives have a fitted effect of over 70% in size. To be noted: Zika NS2B-NS3 unlinked protease, AMC fluorogenic substrate; series mostly up to 54.1 µM. The method, boiled down: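 Unlinked Zika NS2B hydrophilic domain/NS3 protease domain noncovalent complex (25 nM final) in 10 mM Tris-HCl pH 8.0, 0.01% Tween 20, with AMC peptide substrate. Fluorescence (ex 340, em 450 nm) change over 15 min, room temperature; percent inhibition fitted to 4-parameter Hill equation.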

Structures are written as SMILES. Results filed as inconclusive are left out. Active and inactive are the calls of the source. The call rests on the fitted dose curve; in most records, active means well fitted inhibition curve with a large enough effect; inconclusive means small, poorly fitted or top-dose-only effect; inactive means flat fitted curve, though single readings scatter.

As to `Cc1noc(-c2ccc(-c3ccc(CC(=O)O)cc3)cc2)c1NC(=O)O[C@H](C)c1ccccc1Cl`, the Potency entry in assay [1] was “inactive”. For the same compound, the Potency in assay [2] is 44.1 µM (active); in assay [3], 31.2 µM (active).
Consider `CCC(CN)CC(C)CCNCC(O)CNCC(C)CC(CC)CN` (stereo unspecified), for which, in assay [1], the Potency entry is “inactive”.
Turning to `CCCCCCCOc1cc2c(cc1/C(C)=C/c1ccc(C(=O)O)cc1)C(C)(C)CCS2(=O)=O`, the Potency in assay [2] and in assay [3] was 8.79 µM (active) throughout.
For the compound `O=S(=O)(c1ccccc1)N(CC(F)(F)F)c1ccc(C(O)(C(F)(F)F)C(F)(F)F)cc1`, the Potency result in assay [4] was “inactive”.
Turning to `NC(=O)C[C@@H](N)C(=O)O`, the Potency entry in assay [1] and in assay [4] was “inactive” in each case.
Turning to `O=C(CO)[C@@H](O)[C@H](O)[C@H](O)CO`, in assay [1], the Potency result was “inactive”.
`N#Cc1cc(-c2ccnc(Nc3ccc(N4CCOCC4)cc3)n2)ccc1OC1CCOCC1`: the Potency in assay [1] was 16.4 µM (active).
Regarding `O=C(O)c1ccc(N2C(=O)/C(=C/c3ccc(-c4ccc([N+](=O)[O-])cc4)o3)C=C2c2ccccc2)cc1`, the Potency in assay [2] is 12.4 µM (active).
For `C/C=C(/C)C(=O)OC1C=C2C3C(C)C(C)C(OC(=O)C(C)C(C)O)CC3(C)CCC2(C)C2(C)CC(OC(C)=O)C3C(C)(C)C(O)C(=O)CC3(C)C12` (stereo unspecified), in assay [1], the Potency entry was “inactive”.
Consider `O=C(Nc1ccc(-c2ccc(Cl)c(Cl)c2)cc1)C1=C(O)c2ccccc2S(=O)(=O)N1`, for which the Potency entry in assay [1] is “inactive”. The Potency in assay [2] is 49.4 µM (active); in assay [3] it was 44.1 µM (active).

The record behind these values is PubChem BioAssay (NCATS).
